Experiments:
U-2932 [1] = test: growth inhibition by drug alone (1 - RLU/untreated control) (fraction); higher = stronger inhibition; details: 177Lu-lilotomab satetraxetan 0 ug/ml
In short: (§1)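 A radiolabelled anti-CD37 antibody conjugate (~600 MBq/mg) was applied for 18 h at 0.5 µg/ml to RIVA and 1 µg/ml to U-2932 cells, with untreated cells run alongside. All cells were washed and seeded at 3,000 cells/well onto library-printed plates at 10/100 nM (RIVA) or 10/1,000 nM (U-2932). Growth inhibition was based on RealTime-Glo luminescence compared with untreated no-drug wells. Daily reads began on day 3 after 1 h at 37°C, with each value being 1 − RLU/mean of the 48 such wells on that plate.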

RIVA [2] = test: as above; details: 177Lu-lilotomab satetraxetan 0 ug/ml
In short: as §1

U-2932 [3] = test: growth inhibition by drug plus 177Lu-lilotomab satetraxetan (1 - RLU/untreated control) (fraction); higher = stronger inhibition; details: 177Lu-lilotomab satetraxetan 1 ug/ml
In short: as §1

RIVA [4] = test: as above; details: 177Lu-lilotomab satetraxetan 0.5 ug/ml
In short: as §1

| Compound | growth inhibition by drug alone (U-2932 [1]; 10 nM, time (day): 3) | growth inhibition by drug alone (U-2932 [1]; 10 nM, time (day): 4) | growth inhibition by drug alone (U-2932 [1]; 10 nM, time (day): 5) | growth inhibition by drug alone (U-2932 [1]; 10 nM, time (day): 6) | growth inhibition by drug alone (U-2932 [1]; 1000 nM, time (day): 3) | growth inhibition by drug alone (U-2932 [1]; 1000 nM, time (day): 4) | growth inhibition by drug alone (U-2932 [1]; 1000 nM, time (day): 5) | growth inhibition by drug alone (U-2932 [1]; 1000 nM, time (day): 6) | growth inhibition by drug alone (RIVA [2]; 10 nM, time (day): 3) | growth inhibition by drug alone (RIVA [2]; 10 nM, time (day): 4) | growth inhibition by drug alone (RIVA [2]; 10 nM, time (day): 5) | growth inhibition by drug alone (RIVA [2]; 10 nM, time (day): 6) | growth inhibition by drug alone (RIVA [2]; 100 nM, time (day): 3) | growth inhibition by drug alone (RIVA [2]; 100 nM, time (day): 4) | growth inhibition by drug alone (RIVA [2]; 100 nM, time (day): 5) | growth inhibition by drug alone (RIVA [2]; 100 nM, time (day): 6) | growth inhibition by drug plus 177Lu-lilotomab satetraxetan (U-2932 [3]; 10 nM, time (day): 3) | growth inhibition by drug plus 177Lu-lilotomab satetraxetan (U-2932 [3]; 10 nM, time (day): 4) | growth inhibition by drug plus 177Lu-lilotomab satetraxetan (U-2932 [3]; 10 nM, time (day): 5) | growth inhibition by drug plus 177Lu-lilotomab satetraxetan (U-2932 [3]; 10 nM, time (day): 6) | growth inhibition by drug plus 177Lu-lilotomab satetraxetan (U-2932 [3]; 1000 nM, time (day): 3) | growth inhibition by drug plus 177Lu-lilotomab satetraxetan (U-2932 [3]; 1000 nM, time (day): 4) | growth inhibition by drug plus 177Lu-lilotomab satetraxetan (U-2932 [3]; 1000 nM, time (day): 5) | growth inhibition by drug plus 177Lu-lilotomab satetraxetan (U-2932 [3]; 1000 nM, time (day): 6) | growth inhibition by drug plus 177Lu-lilotomab satetraxetan (RIVA [4]; 10 nM, time (day): 3) | growth inhibition by drug plus 177Lu-lilotomab satetraxetan (RIVA [4]; 10 nM, time (day): 4) | growth inhibition by drug plus 177Lu-lilotomab satetraxetan (RIVA [4]; 10 nM, time (day): 5) | growth inhibition by drug plus 177Lu-lilotomab satetraxetan (RIVA [4]; 10 nM, time (day): 6) | growth inhibition by drug plus 177Lu-lilotomab satetraxetan (RIVA [4]; 100 nM, time (day): 3) | growth inhibition by drug plus 177Lu-lilotomab satetraxetan (RIVA [4]; 100 nM, time (day): 4) | growth inhibition by drug plus 177Lu-lilotomab satetraxetan (RIVA [4]; 100 nM, time (day): 5) | growth inhibition by drug plus 177Lu-lilotomab satetraxetan (RIVA [4]; 100 nM, time (day): 6) |
| --- | --- | --- | --- | --- | --- | --- | --- | --- | --- | --- | --- | --- | --- | --- | --- | --- | --- | --- | --- | --- | --- | --- | --- | --- | --- | --- | --- | --- | --- | --- | --- | --- |
| COc1ccc(-c2ccc3c(N4CCOC[C@@H]4C)nc(N4CCOC[C@@H]4C)nc3n2)cc1CO | 0.165 | 0.142 | 0.0822 | 0.157 | 0.896 | 0.892 | 0.897 | 0.909 | 0.0033 | -0.0925 | -0.125 | -0.292 | 0.617 | 0.609 | 0.575 | 0.472 | 0.124 | 0.14 | 0.163 | 0.253 | 0.899 | 0.893 | 0.902 | 0.923 | 0.495 | 0.529 | 0.545 | 0.545 | 0.749 | 0.763 | 0.762 | 0.744 |
| CCc1cc(-c2n[nH]c(C)c2-c2ccc3c(c2)OCCO3)c(O)cc1O | 0.113 | 0.047 | -0.0381 | -0.212 | 0.0202 | -0.0494 | -0.116 | -0.126 | -0.0752 | -0.183 | -0.489 | -0.797 | -0.563 | -0.433 | -0.46 | -0.629 | 0.0102 | 0.053 | 0.0491 | 0.0788 | 0.0475 | 0.0422 | 0.0841 | 0.183 | 0.478 | 0.547 | 0.565 | 0.581 | 0.363 | 0.462 | 0.473 | 0.48 |
| C[C@@H](Oc1cc(-n2cnc3ccc(CN4CCN(C)CC4)cc32)sc1C(N)=O)c1ccccc1C(F)(F)F | 0.444 | 0.458 | 0.438 | 0.516 | 0.94 | 0.961 | 0.973 | 0.981 | 0.364 | 0.265 | 0.248 | 0.223 | 0.944 | 0.961 | 0.967 | 0.969 | 0.423 | 0.489 | 0.536 | 0.644 | 0.926 | 0.959 | 0.975 | 0.982 | 0.759 | 0.799 | 0.824 | 0.853 | 0.943 | 0.964 | 0.974 | 0.981 |
| Nc1nc(OCc2cc(Br)cs2)c2[nH]cnc2n1 [Lomeguatrib] | -0.115 | -0.036 | -0.163 | -0.244 | -0.0214 | -0.011 | -0.105 | -0.195 | -0.0122 | -0.0435 | -0.118 | -0.367 | -0.0285 | -0.0397 | -0.0789 | -0.154 | 0.00798 | 0.0431 | 0.0314 | 0.114 | -0.0706 | 0.00418 | 0.025 | 0.00957 | 0.437 | 0.531 | 0.544 | 0.548 | 0.404 | 0.479 | 0.488 | 0.463 |
| CCC[C@H](NC(=O)/C(C#N)=C/c1cccc(Br)n1)c1ccccc1 | 0.109 | 0.0652 | -0.0661 | -0.128 | 0.0251 | 0.0639 | -0.0194 | -0.182 | -0.0156 | -0.0305 | -0.179 | -0.663 | -0.455 | -0.31 | -0.323 | -0.514 | 0.0639 | 0.1 | 0.129 | 0.098 | 0.0285 | 0.0599 | 0.115 | 0.183 | 0.529 | 0.596 | 0.601 | 0.61 | 0.35 | 0.448 | 0.465 | 0.478 |
| Nc1ccccc1NC(=O)c1ccc(CNC(=O)OCc2cccnc2)cc1 [Entinostat (MS-275, SNDX-275)] | 0.036 | 0.00325 | 0.00221 | 0.0268 | 0.833 | 0.861 | 0.874 | 0.887 | -0.0286 | -0.0282 | -0.046 | -0.113 | 0.288 | 0.217 | 0.174 | 0.114 | 0.053 | 0.0586 | 0.0668 | 0.217 | 0.855 | 0.89 | 0.908 | 0.928 | 0.486 | 0.568 | 0.585 | 0.591 | 0.604 | 0.62 | 0.628 | 0.595 |
| COc1cc2c(NC3CCN(C)CC3)nc(N3CCCN(C)CC3)nc2cc1OCCCN(C)C | 0.0324 | -0.0188 | -0.094 | -0.326 | -0.0483 | -0.0744 | -0.125 | -0.235 | -0.117 | -0.195 | -0.474 | -0.819 | -0.568 | -0.503 | -0.528 | -0.706 | -0.0493 | -0.0119 | 0.0125 | 0.00172 | -0.0195 | -0.0136 | 0.00791 | 0.0785 | 0.365 | 0.464 | 0.475 | 0.499 | 0.316 | 0.452 | – | – |
